# From PubChem BioAssay (NCATS)
# Records with an inconclusive call do not appear. Entries that show only a call come without a potency. Calls of active or inactive are those of the source. Unless noted, calls follow the shape of the dose curve; as a rule, active = well fitted curve in the direction sought with a large enough effect; inconclusive = small, poorly fitted or top-dose-only effect, or another doubt; inactive = no such curve, though single readings can be large; an effect the other way counts as inactive or inconclusive.
# Columns and labels:
# [1] = Validation screen for small molecules that induce genotoxicity in human embryonic kidney (HEK293T) cells expressing luciferase-tagged ELG1 (AID 493106)
# How it was run: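 HEK293T cells expressing luciferase-tagged ELG1 were exposed to compound or DMSO vehicle for 16 hr at 37 °C, 5% CO2. Genotoxic stress raises ELG1 levels, so increased luciferase signal after ONE-Glo addition and 30 min at room temperature marks hits.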
# [2] = molecular target: Thyrotropin-releasing hormone receptor (Homo sapiens) (UniProt P34981); assay: qHTS for Small Molecule Agonists and Allosteric Enhancers of Human TRH Receptor: Validation Screen for Agonists (AID 493127;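 active = calcium activation more than 3 SD above the typical response in the agonist read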;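 also: intracellular calcium rise by fluo-8 fluorescence before TRH EC20 addition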); settings: TRH receptor agonist cell assay; at 2 µM; stronger effect = higher value
# Thyrotropin-releasing hormone receptor (Homo sapiens), sequence (P34981 whole entry, looked up): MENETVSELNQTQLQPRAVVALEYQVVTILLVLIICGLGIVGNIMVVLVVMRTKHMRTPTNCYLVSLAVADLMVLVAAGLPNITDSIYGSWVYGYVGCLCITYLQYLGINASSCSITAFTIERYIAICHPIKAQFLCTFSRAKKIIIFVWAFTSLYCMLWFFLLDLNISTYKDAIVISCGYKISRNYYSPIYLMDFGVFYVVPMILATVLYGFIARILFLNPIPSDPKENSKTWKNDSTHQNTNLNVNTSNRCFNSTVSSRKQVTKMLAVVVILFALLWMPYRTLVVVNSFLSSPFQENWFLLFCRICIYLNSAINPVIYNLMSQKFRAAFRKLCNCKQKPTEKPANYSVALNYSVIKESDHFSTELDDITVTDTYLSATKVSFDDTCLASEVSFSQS
# How it was run: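 TRHR-expressing cells were plated overnight in serum-containing medium, then loaded with fluo-8 calcium dye at room temperature for 30 min–1.5 h. After a 10 s baseline, compound was pin-transferred and calcium fluorescence (ex 480/em 530) read kinetically for agonist response.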
# [3] = Nrf2 qHTS screen for inhibitors: Validation (AID 493153; active = well fitted inhibition curve with a large enough effect in the main read-out, with a control signal flat, not every such curve was filed as active); settings: Potency: luciferase luminescence; viability change: measured here: cytotoxicity max response
# How it was run: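 A549 cells carrying an ARE-driven firefly luciferase reporter, in 5% FBS OPTI-MEM, were treated with compounds in concentration-response for 18-24 h at 37°C. Viability was read by CellTiter-Fluor fluorescence, then Nrf2 activity by luciferase luminescence.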
# [4] = qHTS for Inhibitors of Cell Surface uPA Generation: Validation Assay (AID 493164);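 also: RAW 264.7 macrophage cells exposed to compound for 18 h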
# How it was run: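 RAW 264.7, 4000 cells/well, o/n plating; cpd 7-pt 1:5 dilution 2.45 nM–38.3 uM final; 18 h, 37 C/5% CO2; ATP-Lite, 5 s luminescence exposure.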
# [5] = molecular target: Galactokinase (Homo sapiens) (UniProt P51570); assay: qHTS Validation Assay for Inhibitors of Human Galactokinase (GALK) (AID 493189)
# Galactokinase (Homo sapiens), sequence (P51570 whole entry, looked up): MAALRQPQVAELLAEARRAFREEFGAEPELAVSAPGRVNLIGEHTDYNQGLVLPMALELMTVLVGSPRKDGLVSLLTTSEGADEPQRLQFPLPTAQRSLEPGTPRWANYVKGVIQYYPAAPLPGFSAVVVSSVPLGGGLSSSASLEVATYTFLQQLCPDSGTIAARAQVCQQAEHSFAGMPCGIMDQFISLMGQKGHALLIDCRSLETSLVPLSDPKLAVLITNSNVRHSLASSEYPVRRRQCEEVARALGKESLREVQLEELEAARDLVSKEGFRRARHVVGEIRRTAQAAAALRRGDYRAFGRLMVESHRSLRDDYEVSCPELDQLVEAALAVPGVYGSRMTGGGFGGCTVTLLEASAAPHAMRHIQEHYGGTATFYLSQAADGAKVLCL
# How it was run: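 Luminescence from leftover ATP (Kinase-Glo Plus, 10 min) served as read-out after a 1 h room-temperature reaction of 5 nM GALK, 100 uM galactose and 35 uM ATP at pH8.0.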
# [6] = Validation screen for small molecules that induce DNA re-replication in SW480 colon adenocarcinoma cells (AID 504364)
# How it was run: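 SW480 cells seeded at 250 per well were exposed to compound or DMSO for 48 hr at 37 C, 5% CO2, then stained with Hoechst for 40 min. DNA content per nucleus was imaged (405 nm ex, 500-530 nm em).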
# [7] = molecular target: Peptidyl-prolyl cis-trans isomerase NIMA-interacting 1 (Homo sapiens) (UniProt Q13526); assay: qHTS Validation Assay to Find Inhibitors of Pin1 (AID 504536; active = well fitted inhibition curve with a large enough effect in the polarisation, with a control signal flat, not every such curve was filed as active; the % refers to the polarisation)
# Peptidyl-prolyl cis-trans isomerase NIMA-interacting 1 (Homo sapiens), sequence (Q13526 whole entry, looked up): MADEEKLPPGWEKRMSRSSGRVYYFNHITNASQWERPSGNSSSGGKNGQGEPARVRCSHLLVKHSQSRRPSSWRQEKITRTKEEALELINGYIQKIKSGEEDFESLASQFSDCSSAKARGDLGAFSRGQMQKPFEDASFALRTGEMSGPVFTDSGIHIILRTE
# How it was run: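 Fluorescence polarization competition: compounds (titration) displace HiFluor-488-labeled Pin1-1b peptide from Pin1 (0.3 uM final) in pH 7.5 HEPES buffer with DTT, 10 min at room temperature; %Activity normalized to no-enzyme wells, curves fitted.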
# [8] = molecular target: Phosphoglycerate kinase, glycosomal (Trypanosoma brucei brucei) (UniProt P07378); assay: qHTS Validation Assay to Find Inhibitors of Phosphoglycerate Kinase (AID 504547)
# Phosphoglycerate kinase, glycosomal (Trypanosoma brucei brucei), sequence (P07378 whole entry, looked up): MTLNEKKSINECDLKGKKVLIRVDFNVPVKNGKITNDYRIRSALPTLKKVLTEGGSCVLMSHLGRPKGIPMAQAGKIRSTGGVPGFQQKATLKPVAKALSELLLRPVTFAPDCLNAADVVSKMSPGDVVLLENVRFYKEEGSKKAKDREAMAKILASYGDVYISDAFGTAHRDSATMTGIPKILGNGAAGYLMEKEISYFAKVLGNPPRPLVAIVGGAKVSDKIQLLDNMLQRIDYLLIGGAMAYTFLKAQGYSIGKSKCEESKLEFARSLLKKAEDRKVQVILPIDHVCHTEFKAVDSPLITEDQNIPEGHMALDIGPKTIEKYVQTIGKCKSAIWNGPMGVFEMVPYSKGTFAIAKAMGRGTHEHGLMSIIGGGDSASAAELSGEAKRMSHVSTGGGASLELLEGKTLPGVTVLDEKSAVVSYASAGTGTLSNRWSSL
# How it was run: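 Inhibition of the enzyme is judged by a Kinase-Glo Plus luminescent signal following a one-hour incubation at room temperature. Because 1,3-BPG is unstable, it is made in situ by GAPDH at 100nM final; no-PGK wells define the baseline.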
# [9] = molecular target: phosphoglycerate mutase (Leishmania major) (UniProt Q4Q090); assay: qHTS Validation Assay to Find Inhibitors of Phosphoglycerate Mutase (AID 504548);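 also: end-point luminescence from Kinase-GloPlus after the PGAM reaction; series mostly up to about 58 µM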
# phosphoglycerate mutase (Leishmania major), sequence (Q4Q090 1-553): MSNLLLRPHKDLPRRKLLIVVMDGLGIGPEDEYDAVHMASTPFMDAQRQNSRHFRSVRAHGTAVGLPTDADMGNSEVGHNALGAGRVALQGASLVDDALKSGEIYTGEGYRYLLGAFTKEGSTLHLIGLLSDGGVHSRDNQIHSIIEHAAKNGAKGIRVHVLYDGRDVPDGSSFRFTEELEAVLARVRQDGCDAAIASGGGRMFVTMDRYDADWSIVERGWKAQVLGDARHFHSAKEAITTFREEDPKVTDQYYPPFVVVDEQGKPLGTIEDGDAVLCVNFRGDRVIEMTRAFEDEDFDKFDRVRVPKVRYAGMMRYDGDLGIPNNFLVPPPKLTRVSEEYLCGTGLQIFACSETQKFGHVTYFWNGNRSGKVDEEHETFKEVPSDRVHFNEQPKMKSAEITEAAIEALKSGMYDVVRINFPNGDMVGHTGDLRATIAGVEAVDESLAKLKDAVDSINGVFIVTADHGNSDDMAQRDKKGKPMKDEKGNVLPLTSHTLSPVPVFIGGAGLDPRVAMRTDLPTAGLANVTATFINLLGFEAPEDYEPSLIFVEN
# How it was run: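 L. major PGAM (1.25nM final) was added to substrate buffer and pinned compound, incubated 45 minutes at room temperature, then Kinase-GloPlus added; luminescence read after 10 minutes. Buffer: 100 mM TEA pH 7.6, 5 mM MgCl2, 0.01% Tween-20.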
# [10] = molecular target: Ubiquitin carboxyl-terminal hydrolase 1 (Homo sapiens) (UniProt O94782); assay: Inhibitors of USP1/UAF1: Pilot qHTS (AID 504865);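 also: rhodamine fluorescence freed from ubiquitin-rhodamine substrate followed over time; top concentration of the series differs between compounds; nearly all actives have a fitted effect of over 35% in size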
# Ubiquitin carboxyl-terminal hydrolase 1 (Homo sapiens), sequence (O94782 whole entry, looked up): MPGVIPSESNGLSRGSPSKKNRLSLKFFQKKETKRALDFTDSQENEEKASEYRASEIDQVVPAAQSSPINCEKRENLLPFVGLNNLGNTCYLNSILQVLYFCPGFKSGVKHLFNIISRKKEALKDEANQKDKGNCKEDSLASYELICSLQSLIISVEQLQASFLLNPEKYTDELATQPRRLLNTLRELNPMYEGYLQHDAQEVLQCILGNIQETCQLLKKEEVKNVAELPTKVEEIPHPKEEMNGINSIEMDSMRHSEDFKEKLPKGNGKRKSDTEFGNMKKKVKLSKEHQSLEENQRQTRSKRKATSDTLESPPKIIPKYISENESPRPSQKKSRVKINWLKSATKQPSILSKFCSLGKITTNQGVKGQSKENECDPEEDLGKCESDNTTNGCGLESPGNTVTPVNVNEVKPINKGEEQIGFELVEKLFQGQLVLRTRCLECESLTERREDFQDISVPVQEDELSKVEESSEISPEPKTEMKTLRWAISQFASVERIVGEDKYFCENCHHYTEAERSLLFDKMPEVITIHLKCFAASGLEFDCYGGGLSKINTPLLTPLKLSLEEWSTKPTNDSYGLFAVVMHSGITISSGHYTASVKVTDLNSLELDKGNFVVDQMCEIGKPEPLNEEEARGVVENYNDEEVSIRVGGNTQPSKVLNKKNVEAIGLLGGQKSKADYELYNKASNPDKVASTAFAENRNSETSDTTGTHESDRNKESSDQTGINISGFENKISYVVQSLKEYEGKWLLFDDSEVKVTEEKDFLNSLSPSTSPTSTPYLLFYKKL
# How it was run: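 1nM USP1/UAF1 + cpd, 15 min RT; start w/ Ub-Rho 150nM final; kinetic FL 480/540 nm, 6 reads q60 s. Buffer 50mM HEPES pH 7.8, 0.5mM EDTA, 1mM TCEP, 0.01% Tween-20, 0.1 mg/ml BSA.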
# [11] = qHTS for Inhibitors of ATXN expression: Validation of Cytotoxic Assay (AID 588349)
# How it was run: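 HEK293 cells were dosed with titrated compounds for 72 hr at 37 degrees C. Viability was read by CellTiter Glo luminescence, with intracellular ATP as the marker of cell survival.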
# [12] = qHTS for Inhibitors of ATXN expression: Validation (AID 588378); also: series mostly up to about 57 µM; nearly all actives have a fitted effect of over 75% in size
# How it was run: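 Cells: HEK293-ATXN2-FFLuc, phenol-red free DMEM, 2 h attachment. Compound pin-transfer, 24 h, 37 degrees C, 5% CO2. CellTiter-Fluor 30 min, Ex405/Em525; Bright-Glo 5 min, luminescence 2 s exposure.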
# [13] = molecular target: ATPase family AAA domain-containing protein 5 (Homo sapiens) (UniProt Q96QE3); assay: Validation screen for small molecules that inhibit ELG1-dependent DNA repair in human embryonic kidney (HEK293T) cells expressing luciferase-tagged ELG1 (AID 493107); also: nearly all actives have a fitted effect of over 70% in size; also: potency is read from the fitted curve at half-maximal effect
# ATPase family AAA domain-containing protein 5 (Homo sapiens), sequence (Q96QE3 whole entry, looked up, the tested form may be a part): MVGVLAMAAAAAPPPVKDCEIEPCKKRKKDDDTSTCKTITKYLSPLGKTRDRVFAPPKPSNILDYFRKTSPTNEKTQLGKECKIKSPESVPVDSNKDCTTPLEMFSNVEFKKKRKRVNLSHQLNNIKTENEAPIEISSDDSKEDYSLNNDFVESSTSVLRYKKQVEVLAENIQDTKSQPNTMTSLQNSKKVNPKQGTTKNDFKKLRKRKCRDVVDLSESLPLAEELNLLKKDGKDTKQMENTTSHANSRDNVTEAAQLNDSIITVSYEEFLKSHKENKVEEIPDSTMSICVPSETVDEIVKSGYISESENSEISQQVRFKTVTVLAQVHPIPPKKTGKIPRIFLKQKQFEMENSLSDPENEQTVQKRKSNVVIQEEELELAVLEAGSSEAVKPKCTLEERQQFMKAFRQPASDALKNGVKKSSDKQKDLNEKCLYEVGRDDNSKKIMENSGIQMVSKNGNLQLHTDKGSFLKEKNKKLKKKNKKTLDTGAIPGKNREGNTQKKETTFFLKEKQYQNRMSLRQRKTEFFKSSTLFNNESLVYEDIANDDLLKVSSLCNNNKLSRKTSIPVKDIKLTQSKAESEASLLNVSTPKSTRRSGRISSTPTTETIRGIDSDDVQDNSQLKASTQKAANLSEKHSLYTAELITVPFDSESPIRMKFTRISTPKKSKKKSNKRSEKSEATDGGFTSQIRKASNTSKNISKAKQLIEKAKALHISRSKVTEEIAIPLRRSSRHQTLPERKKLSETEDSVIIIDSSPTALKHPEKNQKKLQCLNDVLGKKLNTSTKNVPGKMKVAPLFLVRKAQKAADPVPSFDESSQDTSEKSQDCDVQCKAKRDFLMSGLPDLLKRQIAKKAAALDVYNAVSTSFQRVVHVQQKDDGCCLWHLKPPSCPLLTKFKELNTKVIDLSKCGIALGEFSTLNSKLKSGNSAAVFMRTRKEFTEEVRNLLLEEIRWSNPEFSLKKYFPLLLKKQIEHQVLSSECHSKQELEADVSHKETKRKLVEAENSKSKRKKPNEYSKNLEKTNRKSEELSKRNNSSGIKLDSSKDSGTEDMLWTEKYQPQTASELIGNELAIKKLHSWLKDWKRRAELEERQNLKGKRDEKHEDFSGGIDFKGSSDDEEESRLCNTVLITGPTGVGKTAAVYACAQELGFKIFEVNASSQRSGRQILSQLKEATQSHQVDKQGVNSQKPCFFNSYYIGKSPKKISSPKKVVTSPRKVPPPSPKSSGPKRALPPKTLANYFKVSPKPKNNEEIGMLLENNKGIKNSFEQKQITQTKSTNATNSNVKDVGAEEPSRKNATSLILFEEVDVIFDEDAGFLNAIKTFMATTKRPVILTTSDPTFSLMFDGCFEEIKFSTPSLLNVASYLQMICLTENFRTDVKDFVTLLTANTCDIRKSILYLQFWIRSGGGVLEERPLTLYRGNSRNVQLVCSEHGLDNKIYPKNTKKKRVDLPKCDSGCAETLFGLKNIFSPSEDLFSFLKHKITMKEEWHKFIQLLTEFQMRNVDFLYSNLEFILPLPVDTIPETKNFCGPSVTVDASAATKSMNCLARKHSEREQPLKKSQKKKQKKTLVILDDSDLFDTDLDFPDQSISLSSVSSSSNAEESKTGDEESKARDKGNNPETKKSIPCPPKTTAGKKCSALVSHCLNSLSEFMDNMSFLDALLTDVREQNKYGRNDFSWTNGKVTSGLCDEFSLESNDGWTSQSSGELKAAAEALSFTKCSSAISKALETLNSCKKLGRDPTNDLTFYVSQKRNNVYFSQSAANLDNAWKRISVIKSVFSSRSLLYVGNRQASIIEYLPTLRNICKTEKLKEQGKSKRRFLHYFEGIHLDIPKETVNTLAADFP
# How it was run: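 HEK293T cells expressing luciferase-tagged ELG1 were co-treated with 5-fluorouridine and compound or DMSO for 16 hr at 37 °C, 5% CO2. Luciferase activity was then read with ONE-Glo after 30 min at room temperature; suppressed signal indicates blocked ELG1 function.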
# [14] = molecular target: DNA dC->dU-editing enzyme APOBEC-3G (Homo sapiens) (UniProt Q9HC16); assay: qHTS for inhibitors of Vif-A3G interactions: Validation (AID 588379)
# DNA dC->dU-editing enzyme APOBEC-3G (Homo sapiens), sequence (Q9HC16 whole entry, looked up): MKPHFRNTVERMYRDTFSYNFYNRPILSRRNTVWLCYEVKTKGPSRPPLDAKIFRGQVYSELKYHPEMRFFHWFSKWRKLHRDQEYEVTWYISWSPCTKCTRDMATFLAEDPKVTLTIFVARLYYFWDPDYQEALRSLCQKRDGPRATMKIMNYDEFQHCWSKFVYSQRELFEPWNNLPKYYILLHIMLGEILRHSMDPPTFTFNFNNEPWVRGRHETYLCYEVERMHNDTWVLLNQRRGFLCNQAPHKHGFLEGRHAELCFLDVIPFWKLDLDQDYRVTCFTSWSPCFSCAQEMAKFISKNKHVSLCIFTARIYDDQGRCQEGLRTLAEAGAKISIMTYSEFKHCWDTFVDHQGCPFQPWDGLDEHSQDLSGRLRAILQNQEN
# How it was run: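 HeLa cells stably expressing Vif and A3G-eYFP, 700 cells/well, incubated overnight at 37 deg C, then exposed to compound overnight at 37 deg C. Inhibition of Vif-mediated degradation read as increased yellow fluorescence (Ex 488/Em 500-530) by laser-scanning cytometry.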
Compound,Potency [1],activation [2],Potency [3],viability change [3] [%],outcome [4],outcome [5],outcome [6],outcome [7],outcome [8],outcome [9],Potency [10],Potency [11],Potency [12],Potency [13],outcome [14]
CCn1ccnc1CC1COc2ccccc2O1 (stereo unspecified),inactive,1.56% (inactive),inactive,-1.46,inactive,inactive,inactive,inactive,inactive,inactive,inactive,inactive,inactive,,
CN/C(=C\[N+](=O)[O-])NCCSCc1ccc(CN(C)C)o1,inactive,0.938% (inactive),,,inactive,,inactive,inactive,inactive,inactive,inactive,inactive,inactive,inactive,inactive
CCOC(=O)C1=C(C)NC(C)=C(C(=O)OC)C1c1cccc([N+](=O)[O-])c1 (stereo unspecified),inactive,-4.62% (inactive),inactive,9.17,inactive,,inactive,inactive,inactive,inactive,inactive,,inactive,,
CC(C)NCC(O)c1cc(O)cc(O)c1 (stereo unspecified),inactive,,,,inactive,inactive,inactive,inactive,inactive,inactive,inactive,inactive,inactive,inactive,
CN1CCN(CC(=O)N2c3ccccc3C(=O)Nc3cccnc32)CC1,inactive,,inactive,11.6,inactive,,inactive,inactive,inactive,inactive,inactive,inactive,inactive,,inactive
Fc1ccc(C(c2ccc(F)cc2)N2CCN(C/C=C/c3ccccc3)CC2)cc1,inactive,,inactive,-8.46,inactive,,,,inactive,inactive,,,,23.1 µM (active),
